Unmarked numbers belong to inactive results. The call rests on the fitted dose curve.
On the % scale 0 is the no-effect control and ±100 the full control effect.

Chain of Thyrotropin-releasing hormone receptor (Homo sapiens) (P34981 whole entry, looked up): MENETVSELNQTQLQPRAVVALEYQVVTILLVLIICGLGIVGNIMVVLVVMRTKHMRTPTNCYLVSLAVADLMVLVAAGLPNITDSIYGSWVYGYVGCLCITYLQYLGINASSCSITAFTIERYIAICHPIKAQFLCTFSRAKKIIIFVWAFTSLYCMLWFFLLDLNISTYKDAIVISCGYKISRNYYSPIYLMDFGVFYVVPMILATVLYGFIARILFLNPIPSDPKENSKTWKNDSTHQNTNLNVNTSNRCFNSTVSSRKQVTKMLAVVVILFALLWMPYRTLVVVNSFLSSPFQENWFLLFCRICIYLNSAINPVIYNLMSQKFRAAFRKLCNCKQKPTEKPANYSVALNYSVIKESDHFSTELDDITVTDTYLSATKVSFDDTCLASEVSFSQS

The target in the test is Thyrotropin-releasing hormone receptor (Homo sapiens) (UniProt P34981). In words: qHTS assay to identify small molecule agonists of the thyrotropin-releasing hormone receptor (TRHR) signaling pathway (AID 1346891). As to conditions: TRHR-HEK293 calcium fluorescence, agonist mode; series mostly up to 57.6 µM; activation: at the top concentration. The method, boiled down:
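Intracellular calcium rise, read as fluorescence every second for 3 min, served as the agonist signal in dye-loaded HEK293 cells expressing TRHR; each compound ran at 15 concentrations in triplicate.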
In general terms: Quantitative high-throughput screening tests each substance at several concentrations.
Turning to `C=CCCCCCCCCCCCC`, the “activation” value is 0.249%.

Regarding `C=C(C)C(=O)OCCOP(=O)(O)OCCOC(=O)C(=C)C`, the “activation” value was -0.748%.

For `CC(C)CC(=O)O`, the “activation” value was -0.413%.

For the compound `CC(C)C[C@H](NC(=O)CNC(=O)[C@H](Cc1ccc(O)cc1)NC(=O)[C@H](CO)NC(=O)[C@H](Cc1c[nH]c2ccccc12)NC(=O)[C@H](Cc1cnc[nH]1)NC(=O)[C@@H]1CCC(=O)N1)C(=O)N[C@@H](CCCN=C(N)N)C(=O)N1CCC[C@H]1C(=O)NCC(N)=O` (stereo in doubt), the “activation” value was 0.0581% [at 26.5 µM].

For the compound `O=C(CS(=O)Cc1ccco1)NC/C=C\COc1cc(CN2CCCCC2)ccn1` (configuration not stated), the “activation” value was 0.243% [at 26.5 µM].

As for `C=COCCOCCOCCOC=C`, the “activation” value was 0.0989%.

Regarding `Cc1cccc(OCC(O)CNC(C)(C)C)c1C` (configuration not stated), the “activation” value was 0.35% [at 26.5 µM].

Take `C=C(C)C(=O)OCCNC(C)(C)C`: the “activation” value was 0.134%.

As to `FC(F)(F)c1ccccc1-n1ccnc1`, the “activation” value was -0.0017% [at 26.5 µM].

For the compound `NCCS`, the “activation” value is -0.191% [at 26.5 µM].

Take `COP(=O)(OC)OC(c1ccc(Cl)cc1)P(=O)(OC)OC` (configuration not stated): the “activation” value is 0.11% [at 26.5 µM].

With `COc1ccc(-c2cc(=O)c3c(O)cc(O[C@@H]4O[C@H](CO[C@@H]5O[C@@H](C)[C@H](O)[C@@H](O)[C@H]5O)[C@@H](O)[C@H](O)[C@H]4O)cc3o2)cc1O`, the “activation” value was -0.711% [at 26.5 µM].

For the compound `Cc1nc2n(c(=O)c1CCN1CCC(c3noc4cc(F)ccc34)CC1)CCC[C@H]2O`, the activation is -0.0294% [at 11.8 µM].

For the compound `C[C@H](N)[C@H](O)c1cccc(O)c1`, the “activation” value was -0.0488% [at 26.5 µM].

`COc1cc(C(=S)N2CCOCC2)cc(OC)c1OC`: the “activation” value was 0.218% [at 26.5 µM].

For the compound `CC(C)C(=O)OCc1cccc(OC(=O)[C@@H]2N3C(=O)[C@@H](NC(=O)Cc4ccccc4)[C@H]3SC2(C)C)c1`, the “activation” value was 0.0624% [at 26.5 µM].

Take `CCN(CC)CC(=O)Nc1c(C)cccc1C`: the “activation” value was 0.141% [at 26.5 µM].

As to `OCCCCC(O)CO` (configuration not stated), the “activation” value is 0.0508%.

Consider `CC(S)C(=O)NCC(=O)O` (configuration not stated), for which the “activation” value is 0.0231% [at 26.5 µM].

In the case of `Cc1cccc(C)c1OCC(C)N` (configuration not stated), the “activation” value was 0.0911% [at 26.5 µM].

For `CC/C=C\CC1=C(C)CCC1=O`, the “activation” value is -0.31%.

In the case of `CC(=O)CCCCn1c(=O)c2c(ncn2C)n(C)c1=O`, the “activation” value was -0.139% [at 26.5 µM].

`C[C@@H](O)[C@H]1C(=O)N2C(C(=O)O)=C(SCCN=CN)C[C@H]12`: the “activation” value is -0.358% [at 26.5 µM].

For the compound `CCN1CCc2nc(N)oc2CC1`, the “activation” value is -0.0971% [at 26.5 µM].

`C[C@H](CCC(=O)O)[C@H]1CC[C@H]2[C@@H]3C(=O)C[C@@H]4CC(=O)CC[C@]4(C)[C@H]3CC(=O)[C@]12C`: the “activation” value was -0.217% [at 26.5 µM].

For the compound `O=C1c2ccccc2C(=O)C1c1ccccc1`, the “activation” value was -0.347% [at 26.5 µM].

For `Cc1cc2cc3c(C)cc(=O)oc3c(C)c2o1`, the “activation” value is 0.0277% [at 26.5 µM].

On to `CC(=C(CCOC(=O)C(C)C)SSC(CCOC(=O)C(C)C)=C(C)N(C=O)Cc1cnc(C)nc1N)N(C=O)Cc1cnc(C)nc1N`, for which the “activation” value is -0.0202% [at 26.5 µM].

On to `CC1(CO)CN(c2ccccc2)NC1=O` (configuration not stated), for which the “activation” value was -0.283%.

With `Nc1ncnc(Nc2ccccc2)n1`, the “activation” value was 0.0638% [at 26.5 µM].

`C=C(C)C(=O)OCCN(CC)CC`: the “activation” value is 0.0202%.

On to `COC(=O)[C@@H]1[C@H]2C[C@H]3c4[nH]c5ccccc5c4CCN3C[C@@H]2CC[C@@H]1O`, for which the “activation” value is -0.171% [at 26.5 µM].

Consider `C=C(C)C1CCC(C)(O)CC1` (configuration not stated), for which the “activation” value was 0.0857%.

Take `CO[C@@H]1[C@@H](OC(N)=O)[C@@H](O)[C@H](Oc2ccc3c(O)c(NC(=O)c4ccc(O)c(CC=C(C)C)c4)c(=O)oc3c2C)OC1(C)C`: the “activation” value was -0.404% [at 26.5 µM].

For the compound `CCOc1cc(NC(C)=O)ccc1C(=O)OC`, the “activation” value was -0.159% [at 26.5 µM].

Regarding `COCCOCCOCCOCCOCCO`, the “activation” value is 0.0207%.

Take `O=C1c2ccccc2C(=O)c2cc(S(=O)(=O)O)ccc21`: the “activation” value is 0.142%.

These data come from PubChem BioAssay (Tox21).
